“And” between values parts separate entries of the source, which are not always exact repeats. Identical values can stand only once. About 79,000 compounds went through this panel and 15% of them were active in at least one assay; those are over-represented in the sample as a whole. More than one record can exist for a structure, and the calls need not agree. The source made the active and inactive calls. Cut-off read from the data, not from the text of the source: active = growth inhibition above about 70%; inactive = the rest.

This assay in a line: NCI Yeast Anticancer Drug Screen. Data for the cln2 rad14 strain (AID 165).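 Note: 0% = growth equal to vehicle treated cultures.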 Particulars: S. cerevisiae cln2 rad14 strain, stronger effect = higher value. The procedure: Growth inhibition of yeast strains with defined genetic alterations is measured as a screen for potential anti-cancer activity. Selected strains with alterations in DNA damage repair or cell cycle control were exposed to compounds and growth inhibition was measured relative to vehicle treated controls. The strain used in this assay is cln2 rad14

Where [1] appears, read: at 5.0 µM (retest, dose inferred, filed as 0.5).
The mark [2] stands for this setting: at 50.0 µM (retest, dose inferred, filed as 5.0).

Turning to `c1ccc(-c2ccccn2)nc1`, the growth inhibition reads like this: under setting [1], 4% (inactive) and -5% (inactive); under setting [2], 61% (inactive) and 51% (inactive); (at 50.0 µM) 29.1% (inactive) and 21.4% (inactive).

`CCOc1c(Br)cc(/C=C/[N+](=O)[O-])cc1OC`: the growth inhibition was 45% (inactive) under setting [1], 92% (active) under setting [2] and 77% (active) (at 50.0 µM).

Consider `CCCCC1C(=O)NC(=S)N(c2ccccc2)C1=O` (stereo not given), for which the growth inhibition by setting is: under setting [1], -2% (inactive); under setting [2], -7% (inactive); (at 50.0 µM) 34.2% (inactive).

On to `Cc1cc(N(CCCl)CCCl)ccc1CN1CCCN(Cc2ccc(N(CCCl)CCCl)cc2C)C1c1ccc(N(CCCl)CCCl)cc1C`, for which the growth inhibition under setting [1] is 1% (inactive), the growth inhibition under setting [2] was 98% (active) and the growth inhibition (at 50.0 µM) is 87% (active).

For `CCC(C)c1cc([N+](=O)[O-])cc([N+](=O)[O-])c1O` (stereo not given), the growth inhibition runs as follows: under setting [1], -9% (inactive); under setting [2], 44% (inactive); (at 50.0 µM) 69.9% (inactive).

With `COc1cc(N(CCCl)CCCl)ccc1C=Nc1cccc(Cl)c1`, the growth inhibition under setting [1] is 0% (inactive), the growth inhibition under setting [2] is 20% (inactive) and the growth inhibition (at 50.0 µM) is 81.6% (active).

Take `c1cc[c]([Sn]([c]2ccccc2)([c]2ccccc2)[CH]2CCCCC2)cc1`: the growth inhibition runs as follows: under setting [1], -2% (inactive); under setting [2], 91% (active); (at 50.0 µM) 98.3% (active).

As for `CN(C)C(=[Se])[Se]C(=[Se])N(C)C`, the growth inhibition by setting is: under setting [1], 84% (active); under setting [2], 90% (active); (at 50.0 µM) 91% (active).

On to `Oc1c(Br)cc(Br)cc1Br`, for which the growth inhibition was 47% (inactive) and -11% (inactive) under setting [1]; 87% (active) and 99% (active) under setting [2]; 49% (inactive) and 98.4% (active) (at 50.0 µM).

Regarding `CCC1(O)C(=O)OCc2c1cc1n(c2=O)Cc2cc3ccccc3nc2-1` (stereo not given), the growth inhibition under setting [1] is 6% (inactive), the growth inhibition under setting [2] was 27% (inactive) and the growth inhibition (at 50.0 µM) was 19.3% (inactive).

Turning to `COc1cc(C=Nc2ccc(-c3csc(COc4ccccc4)n3)cc2)ccc1N(CCCl)CCCl`, the growth inhibition reads like this: under setting [1], 2% (inactive); under setting [2], 85% (active); (at 50.0 µM) 84.2% (active).

As for `CCCCN(C)CC(C(C)=O)C(c1ccccc1)c1c(O)c2ccccc2oc1=O` (stereo not given), the growth inhibition reads like this: under setting [1], 6% (inactive); under setting [2], 6% (inactive); (at 50.0 µM) 80.2% (active).

For the compound `CC(NCCN(C)C)C1CC2CCCCN2C1` (stereo not given), the growth inhibition is -17% (inactive) under setting [1], -26% (inactive) under setting [2] and 41.1% (inactive) (at 50.0 µM).

For the compound `NNc1n[nH]c(=S)n1N`, for the setting “at 50.0 µM”, the growth inhibition is 8.7% (inactive) and 13% (inactive) and 5.85% (inactive).
